Shown are actives, neighbours in structure and some others; about 13% of the full set was active somewhere.
MARV entry inh: Marburg virus entry inhibition | AID 540276 | Marburg virus pseudotyped entry inhibition, cell reporter | Potency, µM (titrated, usually from 37.8 µM), for inactives: at the top dose activity change, negative = inhibition, most hits filed as inhibitors | 300,000 compounds, 1.8% hits; calls by dose curve; tested in HEK293 cells; note: potency is the fitted concentration of half-maximal effect; % is set by controls: 0 for no effect and ±100 for the full control effect
CHX counter: counter-screen hit for Shiga toxin inhibitors, cycloheximide. cell reporter, cycloheximide protein synthesis inhibition counterscreen. max response, %. 300,000 compounds, 12% hits; in the data active = max response mostly above about 13%, no sharp cut-off; inactive = mostly below about 14%; note: read at 38.3 µM for the half of the compounds with a filed dose; 0% is about no effect
FMDV antiviral: antivirals against foot and mouth disease virus. FMDV antiviral cell-based qHTS. 410,000 compounds, 1.2% hits. Potency, µM (top dose mostly 57.9 µM), inactives show at the top dose activity change, negative = inhibition, most hits filed as inhibitors; calls by dose curve; tested in HEK293T cells; note: read-out not given here; potency is the fitted concentration of half-maximal effect; % is set by controls: 0 for no effect and ±100 for the full control effect; nearly all actives have a fitted effect of over 45% in size
HCV inhibitor: inhibitors of hepatitis C virus infection. AID 651820. Huh7.5.1 HCVcc-Cre infection, luciferase reporter, 44 h. Potency, µM (series often up to 41.8 µM), for the others: at the highest dose activity change, negative = inhibition, most hits filed as inhibitors. 340,000 compounds, 3.4% hits; active = well fitted inhibition curve with a large enough effect; inconclusive = small, poorly fitted or top-dose-only effect, or another doubt; inactive = no such curve, though single readings can be large or run the other way; note: potency is the fitted concentration of half-maximal effect; % is set by controls: 0 for no effect and ±100 for the full control effect
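A cell-based infection assay in which seeded cells (1,000 per well) receive test compound after 4 h, are inoculated with HCVcc-Cre at approximately 0.5 moi, and are incubated 44 h before luminescence detection.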
Shiga inhibitor: Shiga toxin inhibition | Vero cells, Shiga toxin protein synthesis inhibition reporter | inhibition, % at 38.7 µM | 290,000 compounds, 9.2% hits; in the data active = inhibition mostly above about 28%, no sharp cut-off; inactive = mostly below about 43%; note: 0% is about no effect
Lassa entry inh: blocks Lassa virus binding to or entry into cells; Lassa virus pseudotype entry inhibition, cell reporter; AID 540256; Potency, µM (top dose mostly 37.9 µM), inactives show top-dose activity change, negative = inhibition, most hits filed as inhibitors; 300,000 compounds, 1.2% hits; calls by dose curve; tested in HEK293 cells; note: potency is the fitted concentration of half-maximal effect; % is set by controls: 0 for no effect and ±100 for the full control effect; nearly all actives have a fitted effect of over 50% in size
* marks the source's active call; other numbers are inactive results; u = inconclusive; x = not tested or not shown; + = active, no number; [ ] = another dose, or the depositor's remark.

SMILES	MARV entry inh	CHX counter	FMDV antiviral	HCV inhibitor	Shiga inhibitor	Lassa entry inh
Cc1nc2ccccc2nc(C)c1=NOCc1cccc(F)c1	u	-6	u	-6%	-12	2.8µM*
CCC1CCCCN1C(=O)CCc1nnc(C2CCCCC2)o1 (centres undefined)	u	47*	15%	11%	66*	13%[46.1 µM]
O=C(CN1C(=O)C2C3C=CC(C3)C2C1=O)NCCC1=CCCCC1 (centres undefined)	44%	22*	28%	19%	32	3%
O=C(c1cccc(-c2cccc3nccn23)c1)N1CCOCC1	x	x	-1%	x	x	x
Cc1ccc(NS(=O)(=O)c2ccc(NC(=O)C3CCCO3)cc2)cc1 (centres undefined)	-40%	-3	-10%	u	-3	-16%
CN(C)/C=C/C(=O)c1cccc([N+](=O)[O-])c1	u	10	4%	-1%	-4	11%
O=C(C1CC(=O)N(c2ccc3c(c2)OCCO3)C1)N1CCN(S(=O)(=O)c2ccc(F)cc2)CC1 (centres undefined)	x	x	-20%	3%	x	x
Cc1ccc(CNc2cnccn2)cc1	19%	12	30%	15%	27*	4%
Cc1ccc(O)c(Nc2nc(-c3ccccc3)nc3ccccc23)c1	u	-3	-16%	-29%	x	-6%
Cc1ccc(/C=N/NC(=O)Cn2nnc(N)n2)cc1	x	-2	13%	18%	-4	x
CC(/C=N/NC(=O)c1ccc(Cn2cc([N+](=O)[O-])cn2)o1)=C\c1ccccc1	6%[46.1 µM]	26*	7%	-23%	72*	6%[46.1 µM]
Cc1ccccc1Cn1nc(C)c(NC(=O)/C=C/c2cnn(C)c2C)c1C	-18%	-4	-24%	-3%	-2	-15%
CCCn1c(=O)c(C(=O)NCCc2ccc(OC)cc2)c(O)c2ccccc21	x	-1	-9%	13µM*	-3	x
COc1ccc(C(=O)NCc2nnc(SCC(=O)N3CCOCC3)o2)cc1OC	2%	-2	-17%	8%	-4	u
CC(C)[C@H](NC(=O)c1cccc(S(=O)(=O)N2CCOCC2)c1)C(=O)NCc1ccc(F)cc1	u	x	-10%	-9%	x	2%
O=C1CC[C@H](OCc2ccccc2)CCN1[C@H](CSc1ccccc1)Cc1ccccc1	x	27*	37%	u	34*	x
O=C(NCc1ccc(F)cc1)c1noc2c1CCCC2	5%	20*	44%	4%	50	u
O=C(CSCc1ccccc1)NCCc1ccc(F)cc1	-4%[46.1 µM]	17*	-11%	-11%	30	3%[46.1 µM]
COc1ccccc1C(=O)N/N=C/C(C)=C/c1ccccc1	u	19*	51%	9%	113	18%
O=C(Nc1ccc(C(=O)NCc2ccc(F)cc2)cc1)C1=CSCCO1	-24%[46.1 µM]	38*	29%	-7%	102*	-18%[46.1 µM]
CCN(CC)c1ccc(/C=N/NS(=O)(=O)c2ccc(C)c([N+](=O)[O-])c2)cc1	2%	3	65%	-3%	-2	-3%
CCC(C)NC(=O)c1ccc2c(Cl)c3c(nc2c1)CCC3 (centres undefined)	x	28*	37%	-8%	53*	x
O=C(c1cc(S(=O)(=O)N2CCCC2)c(Cl)cc1Cl)N1CCCC1	4%[46.1 µM]	-4	0%	5%	-8	1%[46.1 µM]
CC(C)Sc1nc2sc(-c3ccccc3)cc2c(=O)n1N	3%	1	0%	9%	-4	13%
CSc1ccccc1NC(=O)c1ccc([N+](=O)[O-])cc1	13%	5	13%	-15%	18	9%
SMILES	MARV entry inh	CHX counter	FMDV antiviral	HCV inhibitor	Shiga inhibitor	Lassa entry inh
NC(=O)NC(=O)CSc1nc2sc(-c3ccccc3)cc2c(=O)n1-c1ccccc1	4%[46.1 µM]	11*	u	1%	20	-10%[46.1 µM]
COc1ccc(CCNC(=O)CSCc2c(F)cccc2Cl)cc1OC	u	1	-12%	u	-1	u
CC(/C=N/NC(=O)Cn1cnc2ccccc21)=C\c1ccccc1	-14%	-4	-8%	-5%	-9	u
O=c1cc2oc3cc(O)c(O)cc3c(-c3ccccc3O)c-2cc1O	x	8	0%	-27%	-5	x
Cc1ccc(C2=NN(C(=S)Nc3ccccc3)C(c3ccco3)C2)cc1 (centres undefined)	3%	39*	51%	10%	71*	6%
CCn1c(-c2ccccc2)csc1=Nc1ccc(S(=O)(=O)O)cc1	u	-3	u	6%	-7	-27%
Cc1n[nH]c(C)c1CCNCc1ccc(OCC(O)CN2CCCCC2)cc1 (centres undefined)	u	-3	-7%	6%	22	5%
CCOC(=O)C1=C(C)Nc2ncnn2C1/C=C/c1ccccc1 (centres undefined)	u	1	0%	-24%	-2	-7%
Cc1ccccc1-c1cc(C(=O)NCc2cccc(Br)c2)n(CC2CC(c3cccnc3)=NO2)n1 (centres undefined)	x	x	-3%	u	x	x
O=C(COc1cccnc1[N+](=O)[O-])NCCc1ccc(F)cc1	1%[46.1 µM]	2	6%	-5%	-11	u
Cc1ccc2nc(N3C(=O)C(O)=C(C(=O)c4ccc(C)o4)C3c3ccco3)sc2c1 (centres undefined)	x	x	20%	33%	x	x
COc1ccc(C(=O)NNC(=O)CSc2nnnn2-c2cc(OC)cc(OC)c2)cc1	15%	-8	-1%	11µM*	11	12%
Cc1ccc(C)c(N2CCN(C(=O)c3cccc(-n4c(C)nc5cccnc54)c3)CC2)c1	x	x	25µM*	x	x	u
Cc1ccc(Oc2nnc(-c3ccccc3)c3ccccc23)cc1	5%	-1	3%	35µM*	-6	0%
C(=C\c1nc(N2CCCCCC2)c2ccccc2n1)/c1ccccc1	11µM*	23*	40µM*	u	36*	-5%
CS(=O)(=O)N1CCN(c2ccc(NC(=S)NC(=O)c3ccccc3[N+](=O)[O-])cc2)CC1	-30%[46.1 µM]	9	u	13µM*	-9	u
COc1ccc(C(=O)NCc2nnc(SCC(=O)NCCc3ccccc3)o2)cc1	x	1	8%	7%	0	x
CCCCOC(=O)c1ccccc1N	x	x	-8%	15%	x	x
COc1ccc(NC(=O)c2c(Cl)nc3ccccn23)cc1	13%[46.1 µM]	32*	9%	10%	74*	u
Cc1cc(C)c(S(=O)(=O)NCc2ccccn2)c(C)c1	10%[46.1 µM]	1	18%	20%	2	0%[46.1 µM]
O=S(=O)(c1ccc(-c2csc(Nc3ccc(F)cc3)n2)cc1)N1CCCC1	u	-4	u	u	2	u
Cn1cc(/C=N/NC(=O)c2ccccc2O)c2ccccc21	x	25*	43%	-8%	53	x
CCOCCCNC(=O)C(c1ccc(C)cc1)N(Cc1cccs1)C(=O)c1ccc(NC(C)=O)cc1 (centres undefined)	u	x	-22%	x	x	u
O=C(Nc1ccc2c(c1)OCCO2)N1CCN(Cc2ccccc2)CC1	0%[46.1 µM]	38*	41%	-29%	61*	0%
CCOC(=O)NC(C(Cl)(Cl)Cl)S(=O)(=O)c1ccccc1 (centres undefined)	u	18*	u	1%	50*	u
